IL-1B inflam inh: inflammasome signaling inhibition, IL-1 beta readout; activity change, % at 57.5 µM; THP-1 LPS/ATP IL-1B secretion, AlphaLISA, 16 h; hits give low values; AID 743279; 4.7% of 360,000 active; in the data active = activity change below about -50%; inconclusive = mostly about -30% to -49%; also: % is scaled to controls: 0 for no effect and ±100 for the full control effect
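Secreted IL-1B measured by AlphaLISA bead assay after 16 h compound exposure of THP-1 cells; compounds (final up to 57.5 uM) added 1 h before LPS (250 ng/mL) and ATP (1.25 mM) stimulation; lower signal means less secretion.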
Giardia killer: Giardia lamblia killing; Giardia lamblia trophozoite viability; activity change, % at 7.66 µM, hits read low; 0.15% of 340,000 active; AID 540267; in the data active = activity change below about -80%; inconclusive = between about -30% and that limit;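 also: parasites exposed to compound for two days anaerobically before the ATP read; % is scaled to controls: 0 for no effect and ±100 for the full control effect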
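Giardia trophozoites, 100 cells per well, were exposed to compounds for 48 hrs at 37 deg C under anaerobic conditions; viability was then read as ATP content by bioluminescence after 15-30 min at room temperature.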
HT1080 IDH1KD tx: HT-1080 IDH1 knockdown cell toxicity (counter line). AID 686971. 2% of 360,000 active. Potency, µM (doses to about 46.1 µM), for inactives: at the top dose activity, negative = toxicity, actives largely listed as cytotoxic. HT-1080 IDH1 knockdown viability, ATP luminescence, 48 h;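 also: potency is read from the fitted curve at half-maximal effect; 0% = DMSO wells and -100% = cell-free medium wells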
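In this qHTS, HT-1080 cells depleted of IDH1 are exposed for 48 h at 37 °C to compound titrations. Toxicity is scored from CellTiter-Glo luminescence, with DMSO as full viability and medium alone as none.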
HepG2 tox: kills HepG2 cells in TGF-b inhibitor counter-screen; Potency, µM (highest dose often 46.1 µM), without a hit: at the top dose activity change, negative = cytotoxicity, usual class: cytotoxic; 0.76% of 410,000 active; HepG2 CAGA-GFP viability, ATP luminescence, 18 h; also: potency is read from the fitted curve at half-maximal effect
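HepG2 CAGA-GFP cells (1000/well, DMEM with 1% FBS) received compound, then TGF-beta at 500 pg/mL final, and were incubated 18 hours at 37 degrees C. Viability was read by CellTiter-Glo luminescence. Media-only wells were set as complete cell-killing and DMSO as no toxicity.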
HT1080-NT tox: kills 2HG-producing HT-1080-NT fibrosarcoma cells | HT-1080-NT fibrosarcoma viability, CellTiter-Glo ATP luminescence, 48 h | Potency, µM (top dose mostly 46.1 µM), for inactives: at the top dose activity, negative = less viability, most hits filed as cytotoxic | 1.6% of 360,000 active;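 also: NT is the 2HG producing partner of a matched IDH1 knockdown line; potency is read from the fitted curve at half-maximal effect; 0% = DMSO-treated cells and -100% = media-only wells without cells; nearly all actives have a fitted effect of over 55% in size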
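HT-1080-NT fibrosarcoma cells (2HG-overproducing), 750 cells/well in RPMI with 5% FBS, dosed after 2 h and incubated 48 h at 37C. CellTiter-Glo luminescence normalized to DMSO and no-cell wells; concentration-response curves fitted and classed.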
TGFb inhibitor: blocks TGF-b signaling; HepG2 CAGA-GFP TGF-b/SMAD3 reporter, GFP fluorescence, 18 h; TGF-beta stimulated, 500 pg/mL final; 1.2% of 410,000 active; Potency, µM (top dose mostly 46.1 µM), without a hit: top-dose activity, negative = inhibition, usual class: inhibitors; also: potency is read from the fitted curve at half-maximal effect; % is scaled to controls: 0 for no effect and ±100 for the full control effect; nearly all actives have a fitted effect of over 65% in size
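Per well, imaged GFP fluorescence of HEPG2 CAGA-GFP cells gives the signal; cells get compound, then TGF-beta (500 pg/mL final), 18 h at 37 degrees C; %Activity versus -TGF-beta and +DMSO controls.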
* marks the source's active call; other numbers are inactive results; ? = inconclusive; . = not tested or not shown. Hits are enriched below; roughly 6.5% of the tested compounds scored in any of these assays. Unless noted, calls follow the shape of the dose curve; as a rule, active = well fitted curve in the direction sought with a large enough effect; inconclusive = small, poorly fitted or top-dose-only effect, or another doubt; inactive = no such curve, though single readings can be large; an effect the other way counts as inactive or inconclusive.

SMILES | IL-1B inflam inh | Giardia killer | HT1080 IDH1KD tx | HepG2 tox | HT1080-NT tox | TGFb inhibitor
O=C(CCl)c1ccc2c(c1)CCN2C(=O)C1CCCCC1 | -103* | 25 | ? | -25% | 23µM* | ?
O=S(=O)(NCC(c1ccccc1)N1CCNCC1)c1ccc(Cl)cc1 (stereo unspecified) | 0 | 3 | -17% | -101% | ? | 13µM*
Cc1ccccc1CN1CCC(CNC(=O)C2CCCN(c3ncnc4c3nc3n4CCCCC3)C2)CC1 (stereo unspecified) | -86* | -14 | ? | -3% | ? | -1%
CNC(=S)NNC(=O)c1sc2cc(C(F)(F)F)cnc2c1-c1cccnc1 | 26 | 6 | -1% | -4% | -7% | -8%
CCN(CC)c1ccc2c(c1)OC(N)=C(C#N)C2c1cccnc1 (stereo unspecified) | -101* | 8 | 0.23µM* | -38% | ? | 19%
O=Cc1ccc(-c2cccc(C(=O)O)c2)o1 | 16 | 44 | 16% | -14% | -3% | ?
CCOC(=O)C1=C(C)NC(C)=C(C(=O)OCC)C1c1ccc(OC)cc1 | 15 | -25 | -28% | -21% | -16% | 10%
Nc1c(Cl)cc2c(c1Oc1ccccc1)C(=O)c1ccccc1C2=O | -71* | -3 | 1% | 2% | 0% | -4%
O=c1ccc(C(F)(F)F)cn1Cc1cc(=O)n2ccsc2n1 | 2 | -3 | ? | -62% | 0% | 7%
CC(C)CC(=O)N1CCC(N2CCN(c3ccccc3)CC2)CC1 | -9 | -8 | 2% | -12% | 19% | -5%
C=CS(=O)(=O)c1c2cc(OC)ccc2nc2ccc(OC)cc12 | -98* | 11 | ? | 14µM* | ? | ?
Cc1c(C(=O)N(C)CCC#N)oc2ccc(S(=O)(=O)N3CC(C)CC(C)C3)cc12 (stereo unspecified) | ? | -13 | -9% | -4% | -4% | ?
Cc1noc(C)c1CSc1nc2[nH]ncc2c(=O)n1-c1ccccc1 | 18 | 3 | 0.52µM* | -26% | ? | 11%
c1nc(N2CCN(Cc3ccc4c(c3)OCO4)CC2)c2[nH]cnc2n1 | 9 | -20 | -4% | 3% | 0% | -1%
O=C(CNc1cc(S(=O)(=O)N2CCOCC2)ccc1NCC1CCCO1)Nc1cccc(F)c1 (stereo unspecified) | ? | 0 | -4% | -33% | -2% | 8%
CC1Cc2ccccc2N1C(=O)COc1ccc2c(c1)OCO2 (stereo unspecified) | -56* | 5 | -7% | 1% | -5% | -14%
Cc1cc(C)nc(NCc2ccc(Cl)cc2)n1 | -7 | 16 | -1% | -25% | -16% | 1%
C=CCN(CC=C)S(=O)(=O)c1ccc(NC(=S)NC(=O)C2CC2)cc1 | 7 | 1 | ? | -21% | ? | 18µM*
CN(C)C1N(C(=O)c2ccccc2)N=C2c3ccccc3S(=O)(=O)N21 (stereo unspecified) | 2 | -14 | 8% | -6% | -1% | 2%
CC(=O)Oc1c(-c2ccco2)oc2ccccc2c1=O | -82* | -6 | ? | -24% | ? | 32%
Cc1cc(C)nc(/N=C(\N)Nc2cccc([N+](=O)[O-])c2)n1 | -97* | 11 | -2% | 5% | 4% | 0%
Cc1cc(C)nc(NC(=O)c2ccc(COc3ccccc3Cl)cc2)c1 | -62* | 7 | ? | -26% | -21% | -13%
OCc1ccccc1SSc1ccccc1CO | -99* | -10 | ? | -60% | ? | ?
Cc1ccc(S(=O)(=O)CCC(=O)NCCN2C(=O)S/C(=C/c3ccc(F)cc3)C2=O)cc1 | -62* | 13 | -2% | -50% | -12% | -18%
O=c1ccn([C@H]2C[C@H](O)[C@@H](CO)O2)c(=O)[nH]1 | 1 | 15 | 1% | -15% | 7% | -1%
SMILES | IL-1B inflam inh | Giardia killer | HT1080 IDH1KD tx | HepG2 tox | HT1080-NT tox | TGFb inhibitor
COC(=O)c1ccc2c(=O)n(CCCCCC(=O)N3CCN(c4cccc(C)c4C)CC3)c(=O)[nH]c2c1 | . | . | . | -2% | . | 2.8µM*
Cc1nc2ccc(NS(=O)(=O)c3c(C)c(C)cc(C)c3C)cc2s1 | 9 | -8 | 23µM* | -7% | ? | -13%
C=CCn1c(SCC(=O)NC2CCS(=O)(=O)C2)nc2scc(C3CC3)c2c1=O (stereo unspecified) | 9 | -6 | 2% | -2% | 4% | 0%
C[C@]12c3[nH]c4ccccc4c3CCN1C(=O)C(CC(=O)NCC13CC4CC(CC(C4)C1)C3)C[C@@H]2C(=O)N1CCOCC1 (stereo partly specified) | -29 | -16 | -16% | -11% | -12% | ?
COc1ccc(CC2(CO)CCN(Cc3cc4ccccc4o3)CC2)cc1 | -80* | -17 | -23% | -22% | ? | -14%
CCC(=O)OCCNc1cc(Sc2nc3ccccc3[nH]2)c2nonc2c1[N+](=O)[O-] | -101* | -6 | ? | -70% | ? | -27%
CCCCNC(=O)CS(=O)Cc1nc(-c2cccc(C)c2)oc1C (stereo unspecified) | -5 | -22 | -9% | -18% | -1% | -6%
O=C(Cn1cnc2c(nnn2-c2cccc(Cl)c2)c1=O)N1CCCC1 | 17 | -14 | -11% | 6% | 19% | 13%
COc1cc(/C=C/C(=O)OCC(=O)N2c3ccccc3NC(=O)C2(C)C)cc(OC)c1OC | -65* | -7 | ? | -68% | ? | ?
CCOC(=O)C1CCCC(NS(=O)(=O)c2ccc(NC(C)=O)cc2)C1 (stereo unspecified) | 12 | 17 | 1% | -13% | -2% | 11µM*
Cc1ccccc1CN(C)CCS(=O)(=O)c1cc(Cl)ccc1Cl | ? | 28 | 13µM* | 7% | 16µM* | ?
O=C1N=C(N2CCN(c3ccccc3)CC2)S/C1=C/c1cccs1 | -58* | -26 | -15% | 7% | -18% | -24%
Cc1ccc(C)c(NC(=O)C2(C)CC3c4ccccc4C2c2ccccc23)c1 (stereo unspecified) | 37 | -5 | -3% | 33% | 2% | -12%
COC1OC2COC(c3ccccc3)OC2C2OC(c3ccccc3)OC12 (stereo unspecified) | 32 | . | 5% | -3% | 1% | 8%
O=C(Nc1cnn(Cc2ccc(Cl)cc2Cl)c1)c1noc2c1CCCC2 | -11 | 12 | -17% | -2% | -12% | 16µM*
Cc1nc(NC(=S)NC(=O)c2ccccc2)sc1C | 43 | -28 | 5% | -15% | -2% | -30%
COc1ccc(OC)c(CNn2c(-c3ccccc3F)nc3ccccc3c2=O)c1 | -1 | -5 | -13% | -39% | -4% | 6%
